ST2 IL33 inh: IL1RL1 inhibition; Q01638; AlphaLISA ST2-Fc/biotin-IL-33 interaction, 1 h; inhibition, % for hits at 17 µM; actives 2.3% (n = 78,000); AID 1259354; in the data active = inhibition above about 30%
Target sequence (Q01638 whole entry, looked up): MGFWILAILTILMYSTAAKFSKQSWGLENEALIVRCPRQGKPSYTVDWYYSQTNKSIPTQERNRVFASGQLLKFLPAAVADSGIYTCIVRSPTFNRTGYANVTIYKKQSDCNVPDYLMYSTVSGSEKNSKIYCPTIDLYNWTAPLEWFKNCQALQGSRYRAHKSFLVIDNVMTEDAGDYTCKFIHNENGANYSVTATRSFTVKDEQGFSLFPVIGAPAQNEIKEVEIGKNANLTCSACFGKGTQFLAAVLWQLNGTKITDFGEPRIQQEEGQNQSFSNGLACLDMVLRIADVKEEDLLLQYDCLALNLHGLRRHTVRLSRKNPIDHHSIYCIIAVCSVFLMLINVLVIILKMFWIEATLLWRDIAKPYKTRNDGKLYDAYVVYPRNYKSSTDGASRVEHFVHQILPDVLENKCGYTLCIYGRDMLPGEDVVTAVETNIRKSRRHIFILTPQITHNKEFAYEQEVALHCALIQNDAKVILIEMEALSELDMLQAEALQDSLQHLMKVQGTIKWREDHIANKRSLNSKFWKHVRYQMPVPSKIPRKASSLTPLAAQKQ
* marks the source's active call; other numbers are inactive results; i = inactive; ! = not active in a repeat. Shown is part of a subset that was picked to be rich in hits.

SMILES	ST2 IL33 inh
Cc1nc2ccc(N(C)C)cc2s1	33%*
Nc1ncc2c(n1)CC(c1ccc(Cl)cc1)CC2=O (configuration not stated)	i
CN1CCC2(CCC1=O)CCN(C(=O)CCN1CCNCC1)CC2	i
COc1ccc(C(=O)N2CCCC(CNC(=O)c3ccc(-c4ccccc4)cc3)C2)o1 (configuration not stated)	i
COc1ccc(Br)cc1/C=C1\C(=O)N(c2cccc(Cl)c2)N=C1C	i
COc1ccc(CCC(=O)NCc2ccncc2)cc1	i
O=[N+]([O-])c1cccc(N=Cc2nc(-c3ccc(Br)cc3)oc2O)c1	i
Cn1c(=O)c2c(nc(NCc3ccco3)n2Cc2c(F)cccc2Cl)n(C)c1=O	i
COc1cccc2sc(N3CCCCC3)nc12	i
COc1ccc(NCCNC(=O)c2ccc(Cl)cc2)c([N+](=O)[O-])c1	32%*
CC(C)NS(=O)(=O)c1cc(NC2CCCCC2)cc(C(=O)NC2Cc3ccccc3C2)c1	30%*
CN(C)c1ccc(C(=O)Nc2nc3ccc4ccccc4c3s2)cc1	i
CC(C)n1cc(CN(C)CC2CCCN(CCc3ccc(Cl)cc3)C2)cn1 (configuration not stated)	i
Cc1nn(-c2ccccc2)c2sc(C(=O)NCCCO)cc12	i
Cc1cccc(CSC2=NCCN2C(=O)c2ccc(S(=O)(=O)N3CCCCC3)cc2)c1	i
COc1ccc(OC)c(/C=C2\SC(c3ccccc3)=NC2=O)c1	51%*
Clc1ccc(C2CC(c3ccccc3)n3ncnc3N2)cc1 (configuration not stated)	i
COc1ccc(CNc2ccc3c(c2)ncn3C2CCCCC2)cc1OC	33%*
O=C(CSc1nc2c(c(=O)n1-c1ccc(F)cc1)SCC2)c1ccc(Cl)cc1	i
CC(C)Cc1ccc(C2CC(=O)Nc3[nH]ncc32)cc1 (configuration not stated)	i
Cc1c(C(=O)O)sc2ncnc(N3CCN(c4ccccc4F)CC3)c12	i
CC1=C(C(=O)Nc2ccc(C)cc2C)C(c2c(F)cccc2Cl)n2ncnc2N1 (configuration not stated)	i
COc1ccc(NC(=O)Cc2ccccc2[N+](=O)[O-])cc1OC	i
Cn1c(=O)c2c(nc(OCCc3ccccc3)n2Cc2ccccc2F)n(C)c1=O	30%*
COc1ccc(-n2ncc3c(Nc4ccccc4SC)ncnc32)cc1	i
SMILES	ST2 IL33 inh
COc1ccccc1C(=O)Nc1cccc(-c2nc3ncccc3o2)c1	i
CCOc1ncccc1Cn1ccnc1-c1nc2ccccc2n1C	i
Cc1ccc(NS(=O)(=O)c2cccc3c2C(=O)c2ccccc2C3=O)c(C)c1	64%*
CC(C)CC1=NN(C(=O)c2ccccc2Br)C(O)(C(F)(F)F)C1 (configuration not stated)	i
COc1ccc(/C=C(\C#N)c2nc3ccccc3[nH]2)c(OC)c1	i
COc1ccc(C2CC(c3ccccc3)=NN2C(=O)c2ccccc2)cc1 (configuration not stated)	i
COc1cccc(CC(C2CCN(C(=O)c3cccc(F)c3F)CC2)N(C)C(=O)c2ccsc2)c1 (configuration not stated)	i
O=C(Nc1ccc(F)c(Cl)c1)c1cc(-c2cccs2)on1	i
CCCCNC(=O)CN1C(=O)/C(=C/c2ccccc2F)Sc2ccccc21	i
COc1cc(NC(=O)Nc2nc3c(s2)C[C@]2(C)CC[C@@H]4[C@H](OC(=O)[C@H]4C)[C@H]2[C@@H]3C)cc(OC)c1	i
Cc1ccc(S(=O)(=O)N2CCN(S(=O)(=O)c3ccccc3)C2)cc1[N+](=O)[O-]	i
Cc1nnc(C)c2c(C)n(C(C)c3ccccc3)c(C)c12 (configuration not stated)	47%*
COC(=O)[C@@H]1Cc2ncn(Cc3ccc(Cl)cc3)c2CN1Cc1ccc(CO)o1	i
Cc1cccc(C(=O)Nc2ccc(NC(=O)c3ccc(C)c([N+](=O)[O-])c3)cc2)c1	32%*
Cc1ccc(S(=O)(=O)N2CCCCC2)cc1[N+](=O)[O-]	i
CS(=O)(=O)c1ccc(CN2C[C@H](O)C[C@H]2c2nc(-c3ccc(OC(F)(F)F)cc3)no2)cc1	32%*
Cc1cc(C)n2nc3nc(N4CCCCCC4)nc(-c4ccccc4)c3c2n1	i
COCCn1cc(C(=O)NCCCN2CCCC2)c2c3ccccc3n(C)c2c1=O	i
CN1CCN([C@@H]2[C@H](O)[C@H](CO)O[C@@H]2CNC(=O)Nc2cccc(Cl)c2)CC1	i
CS(=O)(=O)NCCC1CN(Cc2ccnc3ccccc23)CCO1 (configuration not stated)	i
COc1ccccc1/C=C/C1=NC(=C\c2ccc(SC)cc2)/C(=O)O1	i
CC(=O)Nc1ccc(-c2nccn2CC(C)Oc2cccnc2)cc1 (configuration not stated)	i
CN1CCc2[nH]c3c(Cl)cccc3c2C1	i
O=[N+]([O-])C([N+](=O)[O-])=S(c1ccccc1)c1ccccc1	i
O=C(Nc1c(F)cccc1F)C(NS(=O)(=O)c1cccs1)c1ccccc1 (configuration not stated)	i
SMILES	ST2 IL33 inh
[O-][n+]1cccc2c(Br)cc(Br)c(O)c21	30%*
Cc1ccccc1OCCn1cc(C=C2C(=O)N(C)C(=O)N(C)C2=O)c2ccccc21	i
CCOc1ccccc1-c1c(C#N)c(N)nc(OC)c1C#N	i
Cc1ccc(N2C(=O)C(N3C(=O)c4ccccc4C3=O)C2c2ccc(N(C)C)cc2)cc1F (configuration not stated)	31%*!
COc1ccccc1OCC(=O)Nc1sc2c(c1C(N)=O)CCCC2	i
COc1ccc(Cn2c(=O)[nH]c3cc(C(=O)O)ccc3c2=O)cc1	i
CCN(CC)C(=O)Cn1cnc2sc(C(=O)Nc3ccc(F)cc3Cl)c(C)c2c1=O	i
Cc1ccc(Nc2nnc(-c3ccc(C)c(S(=O)(=O)NCCO)c3)c3ccccc23)cc1	i
Cc1ccc2c(c1)N(CCC(=O)NCc1ccccn1)C(=O)C(C)O2 (configuration not stated)	i
COC(=O)c1ccc(Oc2nc(OC)nc(N(C)C)n2)cc1	i
COc1ccccc1-n1nc(C(=O)O)c2ccccc2c1=O	i
Nc1cccc2c1C(=O)N(c1ccc(Cl)cc1)C2=O	i
Cc1ccc(/C=C2\C(=O)NN(c3ccc(Cl)c(Cl)c3)C2=O)s1	i
COc1ccc(N2C(=O)C(O)=C(C(C)=O)C2c2ccc([N+](=O)[O-])cc2)cc1 (configuration not stated)	i
CNc1ncnc2c1C(c1ccc(Cl)cc1)c1c(NC)ncnc1O2	i
CCn1c(C(C)NC(C)=O)nc2ccccc21 (configuration not stated)	i
CC1CCC(N2CCN(c3ccccc3)CC2)C1 (configuration not stated)	i
O=c1n(CCCn2cccc2)nc(C2CCNCC2)n1-c1ccccc1	30%*
CCCNc1ncc(CN2CCCC3(C2)C(=O)N(C)c2ccccc23)cn1 (configuration not stated)	i
COc1ccc(NC(=O)c2ccc(Cl)cc2)cc1	i
